High-throughput results as filed in PubChem.
Shown are actives, neighbours in structure and some others; about 4% of the full set was active somewhere.
Peg3 promoter: inhibitors of Peg3 promoter. HeLa PEG-Prom luciferase reporter, luminescence, overnight. AID 588405. hit rate 1.7% among 360,000. inhibition, % at 20 µM;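 active = inhibition of at least 50% at 20 µM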
HIF-2a inh: HIF-2a inhibition | hit rate 0.72% among 360,000 | 786-0 RCC cells HIF-2a reporter, luciferase luminescence, overnight | inhibition, % at 18.8 µM;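 active = inhibition of the luminescence signal of 40% or more relative to plate controls, in a single-dose primary screen at 18.75 µM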
CF NFkB block: inhibitors of cystic fibrosis induced NF-kB; KKLEB NF-kB-GFP reporter, PAF-induced, GFP fluorescence overnight; inhibition, % at 5 µM; hit rate 0.86% among 360,000;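 active = at least 50% inhibition at 5 µM, scaled per plate between neutral and stimulator controls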;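 also: PAF is a Pseudomonas aeruginosa culture filtrate used as stimulus; plate controls were PAF-stimulated DMSO wells for no effect and unstimulated DMSO wells for full effect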
KKLEB cytotox: reduces viability of KKLEB cystic fibrosis airway cells. KKLEB CF airway cells viability, ATPlite luminescence, overnight; stronger effect = lower value; cells stimulated with P. aeruginosa culture filtrate. activity change (cytotoxicity), % at 5 µM. hit rate 0.36% among 360,000;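 active = corrected activity change at or below -50% at 5 µM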
TROY signal inh: inhibitors of TROY-dependent NF-kB signaling | Q293 LMP1-TROYcd NF-kB luciferase reporter, 4 h | inhibition, % at 10 µM | hit rate 0.98% among 360,000;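 active = compounds whose plate-normalised and pattern-corrected inhibition of the luciferase reporter signal at the single screening dose is 50% or more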
TWEAK Fn14 block: blocks TWEAK-Fn14 interaction in a reporter cell assay; TWEAK-stimulated Fn14 reporter cells, luciferase luminescence, 8 h; inhibition, % at 10 µM; hit rate 2% among 360,000; in the data active = inhibition above about 50%
An asterisk follows results filed as active; x = no result shown.

SMILES	Peg3 promoter	HIF-2a inh	CF NFkB block	KKLEB cytotox	TROY signal inh	TWEAK Fn14 block
CCC(C)c1ccccc1NS(=O)(=O)c1cnn(CC)c1 (stereo not given)	27	13	7	-8	13	3
c1ccc(COc2ccc(CN3CCN(c4ccccn4)CC3)cc2)cc1	-252	-206	4	10	57*	15
CN(C)c1ccc(N=Nc2ccc3ncccc3c2)cc1	-180	-105	-38	-38	19	52*
O=C(NCCCN1CCOCC1)C(=O)N/N=C/c1c2ccccc2cc2ccccc12	70*	33	-15	-5	-5	-14
CCOC(=O)Nc1oc2ccccc2c(=O)c1C	11	14	6	-10	-14	5
CC1(C2CC2)NC(=O)N(CC(=O)Nc2cc(S(=O)(=O)N3CCCCC3)ccc2Cl)C1=O (stereo not given)	5	16	13	-4	-2	4
CCCc1c(C(=O)NNc2cc(C(F)(F)F)ccc2Cl)cnn1-c1ccccc1	16	7	11	-6	4	-2
COc1cc2c(cc1NC(=O)CSc1nc3cc(Cl)ccc3s1)oc1ccccc12	12	4	39	-60*	13	-1
Fc1ccc(-n2nnc(-c3cnc4ccccc4c3)n2)cc1	52*	21	-28	-12	73*	94*
Cc1cnc(C)c(Nc2nc(C(N)Cc3ccc(C(F)(F)F)cc3)cs2)n1 (stereo not given)	108*	12	16	-12	0	-13
CN(C)C=NC(=O)c1ccc(N2CCN(c3ncc(C(F)(F)F)cc3Cl)CC2)cc1	-14	-3	9	-22	-5	-13
C=CCNc1nc(NCCOC)c2sc(-c3ccccc3)cc2n1	-21	-63	-59	4	-25	-16
O=C(N/N=C/c1ccccn1)c1sc2ccccc2c1Cl	-51	-79	-3	-4	35	86*
Cc1ccc(-c2nc3cccnc3o2)cc1NC(=O)COc1ccc(Cl)cc1C	35	9	60*	-49	-34	-54
CCn1c(SCC(=O)NCC2CCCO2)nnc1-c1c[nH]c2ccccc12 (stereo not given)	1	10	2	5	x	63*
Cc1ccc(CN(Cc2ccccn2)C(=O)Nc2c(F)cccc2F)cc1	12	20	0	-3	-17	8
CSc1cnc2c(=O)n(C)c(=O)[nH]c2n1	-72	20	0	14	-7	21
COc1ccc(NC(=O)c2ccc(-c3ccccc3)cc2)cc1NS(=O)(=O)c1ccc(F)cc1	15	-6	7	0	31	62*
COc1cccc2c1C(=O)c1c(O)c3c(c(O)c1C2=O)CC(O)(C(=O)CO)CC3OC1CC(N(C)C)C(O)C(C)O1 (stereo not given)	93*	38	76*	-37	57*	97*
COc1cc(C(O)c2nc(-c3cc(F)cc(F)c3)cs2)ccc1F (stereo not given)	9	-12	-14	-8	1	6
O=[N+]([O-])c1cc(/C=N/n2cnnc2)ccc1N1CCCC1	20	21	-10	8	0	-6
Cc1cc(C)c(C)c(S(=O)(=O)N2CCN(c3ncnc4ccccc34)CC2)c1C	43	10	20	3	58*	93*
Cc1cc(NC(=O)c2ccccc2NS(=O)(=O)c2c(C)c(C)cc(C)c2C)no1	41	20	49	5	53*	38
Cc1ccc(CN2CCN(CC(C)C)C(CCO)C2)s1 (stereo not given)	-208	-192	-12	1	-62	7
O=c1c(O)c(-c2ccc(O)c(O)c2)oc2cc(O)ccc12	-11	-86	43	5	21	56*
O=C(Nc1cccc(S(=O)(=O)Nc2ccccc2Cl)c1)c1ccc(Cl)nc1	13	27	6	-14	28	63*
O=c1[nH]c(=S)[nH]c2c1C(c1ccc(Br)cc1)c1c([nH]c(=S)[nH]c1=O)O2	5	14	13	-8	4	77*
COCCCn1c(=O)c2sccc2n2c(CCCC(=O)NCc3ccc(F)cc3)nnc12	19	12	-11	6	-23	2
